Data from PubChem BioAssay (NCI).
The panel holds about 79,000 compounds, 15% with a hit somewhere; the sample as a whole holds those more often. Activity calls are given as the source filed them. Rule as the data show it: active = growth inhibition above about 70%; inactive = the rest.

Legend:
[1] = NCI Yeast Anticancer Drug Screen. Data for the rad52 strain (AID 147);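 also: 0% = growth of vehicle-treated control cultures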; conditions: S. cerevisiae rad52 mutant growth inhibition, stronger effect = higher value
Procedure, shortened: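 Compounds are applied to a genetically defined yeast strain lacking normal DNA damage repair, and inhibition of growth is expressed relative to cultures given vehicle only.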

[2] = NCI Yeast Anticancer Drug Screen. Data for the wt1 strain (AID 149);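 also: 0% = growth of vehicle-treated wt1 cultures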; conditions: S. cerevisiae wt1 strain (SPY 50644) growth inhibition, stronger effect = higher value
Procedure, shortened: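 wt1 yeast, compound-treated; % growth inhibition vs vehicle control.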

[3] = NCI Yeast Anticancer Drug Screen. Data for the rad50EPP+ strain (AID 151);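 also: 0% = growth of vehicle-treated control cultures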; conditions: S. cerevisiae rad50 mutant strain, stronger effect = higher value
Procedure, shortened: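 Compounds were applied to the rad50EPP+ yeast strain, which bears a defined DNA repair alteration, and growth inhibition was determined relative to vehicle-treated cultures.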

[4] = NCI Yeast Anticancer Drug Screen. Data for the rad50 strain (AID 155);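 also: 0% = growth of vehicle-only cultures of the same strain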; conditions: S. cerevisiae rad50 strain growth inhibition, stronger effect = higher value
Procedure, shortened: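 Genetically altered yeast (DNA repair pathway); compound treatment; growth inhibition vs vehicle ctrl.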

[5] = NCI Yeast Anticancer Drug Screen. Data for the mec2-1 strain (AID 157); conditions: S. cerevisiae mec2-1 strain, stronger effect = higher value
Procedure, shortened: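 Strain: mec2-1 (DNA repair/cell cycle alteration). Compound exposure, then growth measured; inhibition expressed relative to vehicle.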

[6] = NCI Yeast Anticancer Drug Screen. Data for the rad14 strain (AID 159);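 also: 0% = growth of vehicle-treated control cultures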; conditions: S. cerevisiae rad14 strain growth inhibition, stronger effect = higher value
Procedure, shortened: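 Test compounds were applied to a repair-deficient yeast strain. Its growth was then compared with that of cultures given vehicle alone, and inhibition was expressed relative to those controls.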

[7] = NCI Yeast Anticancer Drug Screen. Data for the sgs1 mgt1 strain (AID 161);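 also: 0% = growth of cultures given vehicle only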; conditions: S. cerevisiae sgs1 mgt1 strain, stronger effect = higher value
Procedure, shortened: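 Read-out: growth inhibition vs vehicle controls. Cells: mutant yeast strain deficient in DNA damage repair.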

[8] = NCI Yeast Anticancer Drug Screen. Data for the CLN2oe strain (AID 163);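 also: 0% = growth of vehicle-only control cultures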; conditions: S. cerevisiae CLN2oe strain, stronger effect = higher value
Procedure, shortened: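 Growth of a genetically modified yeast strain is measured after compound exposure and compared with cultures given vehicle alone.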

[9] = NCI Yeast Anticancer Drug Screen. Data for the cln2 rad14 strain (AID 165);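 also: 0% = growth equal to vehicle treated cultures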; conditions: S. cerevisiae cln2 rad14 strain, stronger effect = higher value
Procedure, shortened: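 Compounds are applied to the cln2 rad14 yeast strain, and growth is then compared with that of vehicle-treated cultures to give inhibition.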

[10] = NCI Yeast Anticancer Drug Screen. Data for the bub3 strain (AID 167); conditions: S. cerevisiae bub3 mutant strain, stronger effect = higher value
Procedure, shortened: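 Yeast carrying a defined mutation is treated with each compound, and growth is compared with that of vehicle-exposed cells to give inhibition.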

[11] = NCI Yeast Anticancer Drug Screen. Data for the mlh1 rad18 strain (AID 175); conditions: S. cerevisiae mlh1 rad18 strain growth inhibition, stronger effect = higher value
Procedure, shortened: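 Read-out is yeast growth inhibition, calculated against vehicle-only controls. The compound was applied to a strain engineered with DNA damage repair alterations.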

[12] = NCI Yeast Anticancer Drug Screen. Data for the rad18 strain (AID 177); conditions: S. cerevisiae rad18 mutant growth inhibition, stronger effect = higher value
Procedure, shortened: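 Growth of the mutant yeast strain after compound exposure, normalised to vehicle-only cultures.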

[13] = NCI Yeast Anticancer Drug Screen. Data for the wt2 strain (AID 169);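 also: 0% = growth of vehicle-treated yeast cultures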; conditions: S. cerevisiae wt2 strain growth inhibition, stronger effect = higher value
Procedure, shortened: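 This strain belongs to a panel of yeast strains with defined genetic alterations in DNA damage repair or cell cycle control. Compounds are applied, and growth inhibition is measured against vehicle-treated cultures.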

[14] = NCI Yeast Anticancer Drug Screen. Data for the mlh1 strain (AID 171);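 also: 0% = growth of vehicle-treated control cultures of the same strain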; conditions: S. cerevisiae mlh1 strain growth inhibition, stronger effect = higher value
Procedure, shortened: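 Growth of the mutant yeast strain after compound exposure, expressed as inhibition relative to vehicle-only controls.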

[15] = NCI Yeast Anticancer Drug Screen. Data for the sgs1 strain (AID 173);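 also: 0% = growth of vehicle-only control cultures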; conditions: S. cerevisiae sgs1 mutant, stronger effect = higher value
Procedure, shortened: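 Growth of a yeast strain bearing a defined genetic alteration is measured after compound treatment. Inhibition is expressed relative to vehicle-only controls.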

[16] = NCI Yeast Anticancer Drug Screen. Data for the mgt1 strain (AID 153); conditions: S. cerevisiae mgt1 mutant growth inhibition, stronger effect = higher value
Procedure, shortened: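 Strain: mgt1 yeast, one of a set carrying defined DNA damage repair or cell cycle control alterations. Compound-treated growth compared with vehicle.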

[17] = at 5.0 µM (retest, dose inferred, filed as 0.5)
[18] = at 50.0 µM (retest, dose inferred, filed as 5.0)

Measured: growth inhibition

O=C(NNc1ccccc1)C(CCCCNS(=O)(=O)Cc1ccccc1)NS(=O)(=O)Cc1ccccc1 (stereo unspecified)
active: [1]; at 100.0 µM 72% | [4]; at 100.0 µM 85% | [10]; at 33.0 µM 87% | [10]; [18] 86% | [11]; at 50.0 µM 75.2% | [12]; at 33.0 µM 90%
inactive: [1]; at 1.2 µM 3% | [1]; at 3.7 µM 9% | [1]; at 11.0 µM 29% | [1]; at 33.0 µM 46% | [2]; at 1.2 µM 4% | [2]; at 3.7 µM 9% | [2]; at 11.0 µM 26% | [2]; at 33.0 µM 44% | [2]; at 100.0 µM 54% | [3]; at 1.2 µM 3% | [3]; at 3.7 µM 10% | [3]; at 11.0 µM 25% | [3]; at 33.0 µM 55% | [3]; at 100.0 µM 68% | [4]; at 1.2 µM 5% | [4]; at 3.7 µM 10% | [4]; [17] 18% | [4]; at 11.0 µM 36% | [4]; at 33.0 µM 56% | [4]; [18] 53% | [4]; at 50.0 µM 51.2% | [5]; at 1.2 µM -2% | [5]; at 3.7 µM 8% | [5]; [17] 5% | [5]; at 11.0 µM 25% | [5]; at 33.0 µM 48% | [5]; [18] 34% | [5]; at 50.0 µM 26.4% | [5]; at 100.0 µM 39% | [6]; at 1.2 µM 0% | [6]; at 3.7 µM 1% | [6]; at 11.0 µM 3% | [6]; at 33.0 µM 13% | [6]; at 100.0 µM 18% | [7]; [17] 10% | [7]; [18] 54% | [7]; at 50.0 µM 51.5% | [8]; at 1.2 µM 1% | [8]; at 3.7 µM 6% | [8]; at 11.0 µM 31% | [8]; at 33.0 µM 51% | [8]; at 100.0 µM 44% | [9]; [17] 5% | [9]; [18] 46% | [9]; at 50.0 µM 14.8% | [10]; at 1.2 µM 1% | [10]; at 3.7 µM 3% | [10]; [17] 11% | [10]; at 11.0 µM 44% | [10]; at 50.0 µM 53.6% | [10]; at 100.0 µM 47% | [11]; [17] 14% | [11]; [18] 56% | [12]; at 1.2 µM 2% | [12]; at 3.7 µM 19% | [12]; at 11.0 µM 62% | [12]; at 100.0 µM 50%

CCCCCc1c(CCCC)c(=O)[nH]c2cc(CNCC(OC)OC)ccc12
active: [1]; at 33.0 µM 98% | [1]; at 100.0 µM 94% | [2]; at 33.0 µM 98% | [2]; at 100.0 µM 94% | [3]; at 100.0 µM 93% | [4]; at 33.0 µM 98% | [4]; [18] 96% | [4]; at 50.0 µM 88.9% | [4]; at 100.0 µM 93% | [5]; at 33.0 µM 98% | [5]; [18] 98% | [5]; at 50.0 µM 91.3% | [5]; at 100.0 µM 95% | [6]; at 11.0 µM 89% | [6]; at 33.0 µM 98% | [6]; at 100.0 µM 93% | [7]; at 50.0 µM 91% | [8]; at 33.0 µM 98% | [8]; at 100.0 µM 94% | [9]; [18] 95% | [9]; at 50.0 µM 86.5% | [10]; at 33.0 µM 98% | [10]; [18] 97% | [10]; at 50.0 µM 91.2% | [10]; at 100.0 µM 94% | [13]; at 33.0 µM 98% | [13]; at 100.0 µM 94% | [14]; at 33.0 µM 98% | [14]; at 100.0 µM 95% | [15]; at 33.0 µM 99% | [15]; at 100.0 µM 95% | [11]; [18] 96% | [11]; at 50.0 µM 87% | [12]; at 33.0 µM 98% | [12]; at 100.0 µM 94%
inactive: [1]; at 1.2 µM 15% | [1]; at 3.7 µM 11% | [1]; at 11.0 µM 26% | [2]; at 1.2 µM 1% | [2]; at 3.7 µM 7% | [2]; at 11.0 µM 20% | [3]; at 1.2 µM -8% | [3]; at 3.7 µM -9% | [3]; at 11.0 µM 3% | [3]; at 33.0 µM 10% | [4]; at 1.2 µM 14% | [4]; at 3.7 µM 19% | [4]; [17] 8% | [4]; at 11.0 µM 52% | [5]; at 1.2 µM -9% | [5]; at 3.7 µM -9% | [5]; [17] -7% | [5]; at 11.0 µM 7% | [6]; at 1.2 µM -23% | [6]; at 3.7 µM 24% | [7]; [17] 8% | [7]; [18] 46% | [8]; at 1.2 µM 0% | [8]; at 3.7 µM 11% | [8]; at 11.0 µM 63% | [9]; [17] 26% | [10]; at 1.2 µM -6% | [10]; at 3.7 µM 4% | [10]; [17] 19% | [10]; at 11.0 µM 31% | [13]; at 1.2 µM 7% | [13]; at 3.7 µM 11% | [13]; at 11.0 µM 28% | [14]; at 1.2 µM -5% | [14]; at 3.7 µM 13% | [14]; at 11.0 µM 52% | [15]; at 1.2 µM 10% | [15]; at 3.7 µM 23% | [15]; at 11.0 µM 69% | [11]; [17] 50% | [12]; at 1.2 µM 10% | [12]; at 3.7 µM 19% | [12]; at 11.0 µM 14%

COc1ccc(C(C)c2cc3c(cc2OC(C)O)OCO3)cc1 (stereo unspecified)
inactive: [1]; at 1.2 µM -2% | [1]; at 3.7 µM -3% | [1]; at 11.0 µM -1% | [1]; at 33.0 µM 1% | [2]; at 1.2 µM -2% | [2]; at 3.7 µM -3% | [2]; at 11.0 µM -4% | [2]; at 33.0 µM -4% | [3]; at 1.2 µM 0% | [3]; at 3.7 µM 15% | [3]; at 11.0 µM 15% | [3]; at 33.0 µM 33% | [3]; at 100.0 µM 36% | [16]; at 1.2 µM -3% | [16]; at 3.7 µM -2% | [16]; at 11.0 µM -3% | [16]; at 33.0 µM -2% | [4]; at 1.2 µM -6% | [4]; at 3.7 µM -46% | [4]; [17] 4% | [4]; at 11.0 µM 26% | [4]; at 33.0 µM 3% | [4]; [18] 11% | [4]; at 50.0 µM 18.8% | [5]; at 1.2 µM -3% | [5]; at 3.7 µM -2% | [5]; [17] 3% | [5]; at 11.0 µM -1% | [5]; at 33.0 µM -2% | [5]; [18] 31% | [5]; at 50.0 µM 0.2% | [7]; [17] 2% | [7]; [18] 37% | [7]; at 50.0 µM 58.5% | [8]; at 1.2 µM 4% | [8]; at 3.7 µM 1% | [8]; at 11.0 µM 2% | [8]; at 33.0 µM 1% | [8]; at 100.0 µM 38% | [9]; [17] 3% | [9]; [18] 1% | [9]; at 50.0 µM -31.5% | [10]; at 1.2 µM 0% | [10]; at 3.7 µM 6% | [10]; [17] 7% | [10]; at 11.0 µM 20% | [10]; at 33.0 µM 43% | [10]; [18] 52% | [10]; at 50.0 µM 25.4% | [10]; at 100.0 µM 64% | [13]; at 1.2 µM 3% | [13]; at 3.7 µM -1% | [13]; at 11.0 µM -2% | [13]; at 33.0 µM -2% | [13]; at 100.0 µM 32%
active: [1]; at 100.0 µM 89% | [2]; at 100.0 µM 88% | [16]; at 100.0 µM 95% | [4]; at 100.0 µM 96% | [5]; at 100.0 µM 87%
